This passage reports binding signal results from PMC13541613, “GHT-SELEX demonstrates unexpectedly high intrinsic sequence specificity and complex DNA binding of many human transcription factors”.

For this test, the target named is ZNF721 full-length (Homo sapiens, UniProt Q8TF20-2 1-923). Put plainly: HT-SELEX; 20 mM HEPES pH 7, 140 mM KCl, 5 mM NaCl, 1 mM K2HPO4, 2 mM MgSO4, 100 uM EGTA, ZnSO4, 0.1% Tween20; room temperature, 1 h; high values mean tight binding. To be noted: protein: ivt; tags: eGFP (N-terminal); dsDNA, one strand shown. Put shortly: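 The binding signal is a relative k-mer count in selected reads, and higher values mean tighter binding. To obtain these reads, bead-bound tagged transcription factor (full-length or DNA-binding-domain fragment, produced in HEK293 lysate or cell-free extract) was mixed with a randomized 40-base DNA library for 1 h at room temperature in low-stringency HEPES/KCl buffer with Tween20. Bound DNA was recovered by washing and heat elution, PCR-amplified through successive cycles and sequenced on Illumina (~3 million 60 bp reads per sample).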
Sequence of ZNF721 full-length (Q8TF20 other isoform, or with tags, fused parts or gaps): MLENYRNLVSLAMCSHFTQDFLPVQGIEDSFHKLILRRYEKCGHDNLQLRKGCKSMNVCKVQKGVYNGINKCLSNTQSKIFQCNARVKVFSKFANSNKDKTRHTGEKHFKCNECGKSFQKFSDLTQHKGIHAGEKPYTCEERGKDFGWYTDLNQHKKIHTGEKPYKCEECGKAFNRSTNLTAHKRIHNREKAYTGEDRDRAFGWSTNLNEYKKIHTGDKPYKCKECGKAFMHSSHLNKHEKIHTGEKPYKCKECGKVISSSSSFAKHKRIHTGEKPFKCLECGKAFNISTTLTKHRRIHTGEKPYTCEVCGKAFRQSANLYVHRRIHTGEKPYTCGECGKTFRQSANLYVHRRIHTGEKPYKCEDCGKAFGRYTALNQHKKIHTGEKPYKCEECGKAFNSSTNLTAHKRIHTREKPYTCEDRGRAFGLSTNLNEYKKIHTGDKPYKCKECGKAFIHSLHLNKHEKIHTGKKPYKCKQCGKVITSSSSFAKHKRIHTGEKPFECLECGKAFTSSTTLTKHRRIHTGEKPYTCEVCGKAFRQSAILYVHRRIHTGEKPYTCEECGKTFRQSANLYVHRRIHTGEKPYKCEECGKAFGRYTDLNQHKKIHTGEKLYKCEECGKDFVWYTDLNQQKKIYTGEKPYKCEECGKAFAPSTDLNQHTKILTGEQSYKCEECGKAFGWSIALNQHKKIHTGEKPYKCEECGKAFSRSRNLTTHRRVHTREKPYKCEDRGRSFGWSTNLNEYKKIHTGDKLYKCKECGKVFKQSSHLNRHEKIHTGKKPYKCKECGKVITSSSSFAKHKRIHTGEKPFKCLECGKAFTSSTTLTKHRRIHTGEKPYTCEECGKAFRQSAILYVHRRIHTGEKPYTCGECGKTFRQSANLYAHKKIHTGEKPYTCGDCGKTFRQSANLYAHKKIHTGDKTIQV
For the sequence CTCCCCCTCC, the binding signal came to 0.14 relative 10-mer count.
For AGGGGCGGGG, the binding signal was 0.125 relative 10-mer count.
In the case of CTCCCACCCC, the binding signal worked out at 0.224 relative 10-mer count.
The sequence AAAGAAGCTA showed a binding signal of 0.132 relative 10-mer count.
Next, CGAAAAAAAA: 0.137 relative 10-mer count.
As for CCCCACCCGC, the binding signal came out at 0.186 relative 10-mer count.
With CCCCGCGCCC the figure was 0.138 relative 10-mer count; with CCCCATCCCC, 0.231 relative 10-mer count; with CTCCTCCCCC, 0.119 relative 10-mer count.
With AAAAGCAGTA the figure was 0.17 relative 10-mer count; with AAAAAGCATA, 0.182 relative 10-mer count.
Next, CCCCCCCGCC: 0.204 relative 10-mer count; CCCTCCCCCA: 0.192 relative 10-mer count; CACCCTCCCA: 0.123 relative 10-mer count.
The sequence ACCACCCCCC had a binding signal of 0.211 relative 10-mer count.
With AGTGTTTCCA the figure was 0.13 relative 10-mer count; with CGAAAAAAGC, 0.221 relative 10-mer count; with CCCCCCTCCA, 0.13 relative 10-mer count.
Next, CGACCCCCCC: 0.113 relative 10-mer count; CTCCCCCGCC: 0.118 relative 10-mer count; CCCCCACCGC: 0.192 relative 10-mer count.
With ACAAAAAACA the figure was 0.143 relative 10-mer count; with CCACCCCAGC, 0.102 relative 10-mer count.
Take CCCCCCAACC: the binding signal is 0.194 relative 10-mer count.
With CGCCACCCCC the figure was 0.212 relative 10-mer count; with CCACCCAACC, 0.151 relative 10-mer count.
With GCATACCCAC the figure was 0.132 relative 10-mer count.
For CCCCACCCCC, the binding signal is 0.447 relative 10-mer count.
In turn, GCCCCACCAC yielded a binding signal of 0.137 relative 10-mer count.
Next, CCCCGCCACC: 0.266 relative 10-mer count; CCCACCTCCC: 0.339 relative 10-mer count.
CCCCACCCAC returned a binding signal of 0.337 relative 10-mer count.
With CCCTACCCCA the figure was 0.11 relative 10-mer count; with ACAAAAAAAA, 0.179 relative 10-mer count.
With AGGTGGGTGG the figure was 0.149 relative 10-mer count.
With CCGCCCCCTC the figure was 0.128 relative 10-mer count.
In turn, CCACGTCCCC yielded a binding signal of 0.11 relative 10-mer count.
Regarding AGGGTGGTGG, the binding signal worked out at 0.142 relative 10-mer count.
Next, AAAAAAAAAA: 0.186 relative 10-mer count; GAAAAAAAAA: 0.142 relative 10-mer count.
